Results as given in PubChem BioAssay.
Several values for one entry are separate records, joined by “and”; a condition that tells them apart may be missing. Equal entries are not always repeated. Inconclusive results are not listed. Activity calls are given as the source filed them. Unless noted, no cut-off is given here; in the data, nearly all actives have AC50 up to about 26 µM.

What was measured:
[1] = viability loss in pontine glioma line – cell-based, SU-DIPG-XXV, MIPE5.0, CellTiter-Glo, qHTS, dose response (AID 1347065); conditions: CellTiter-Glo ATP luminescence;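 note: cells exposed to compound for 48 hours before ATP readout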
[2] = SU-DIPG-VI glioma cell viability, MIPE4.0 library, CellTiter-Glo luminescence, qHTS (AID 1347066; cut-off not given, nearly all actives have AC50 up to about 30 µM;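 note: cells exposed to compound for 48 hours before readout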); conditions: CellTiter-Glo ATP luminescence
[3] = JHH-DIPG-1 glioma cell viability, MIPE5.0 library, CellTiter-Glo luminescence, qHTS (AID 1347067); conditions: JHH-DIPG-1 glioma viability, CellTiter-Glo ATP luminescence;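 note: cells exposed to compound for 48 hours before readout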
[4] = SU-DIPG-XXV glioma cell viability, MIPE5.0 library, qHTS (AID 1347068; cut-off not given, nearly all actives have IC50 up to about 30 µM;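 for IC50: cells exposed to compound for 48 hours before viability readout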)
[5] = sensitizers of A549 cells to miR-34 induction, primary screen, imaging, A549 dox-inducible miR-34, nuclei and caspase counts (AID 1347080;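 active = compounds whose cell count with miR-34 switched on is under 0.7 times the count with it off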); conditions: A549 miR-34 inducible, Hoechst nuclei count, 48 h
[6] = survival rescue of mitochondrial mutant cells in low glucose, primary screen, MELAS cybrids, Rieske KO mouse fibroblasts, CellTiter-Glo (AID 1508586;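 active = mean z-score across replicates of 1.96 or higher in either the MELAS or the Rieske mutant cell line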;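 note: z relative to plate mean and SD of compound and empty wells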)
[7] = molecular target: NAD(+) hydrolase SARM1 (Homo sapiens) (UniProt Q6SZW1); experiment: SARM1 TIR NADase inhibitors, cell lysate, NAD-Glo luminescence (AID 1508614;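 active = compound whose remaining NAD level is above about 45 nM, limit read from the data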;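 note: higher remaining NAD means stronger inhibition of SARM1 NADase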); conditions: SAM-TIR HEK293T lysate NADase, at 1 µM, stronger effect = higher value
Chain of NAD(+) hydrolase SARM1 (Homo sapiens) (Q6SZW1 whole entry, looked up, the tested form may be a part): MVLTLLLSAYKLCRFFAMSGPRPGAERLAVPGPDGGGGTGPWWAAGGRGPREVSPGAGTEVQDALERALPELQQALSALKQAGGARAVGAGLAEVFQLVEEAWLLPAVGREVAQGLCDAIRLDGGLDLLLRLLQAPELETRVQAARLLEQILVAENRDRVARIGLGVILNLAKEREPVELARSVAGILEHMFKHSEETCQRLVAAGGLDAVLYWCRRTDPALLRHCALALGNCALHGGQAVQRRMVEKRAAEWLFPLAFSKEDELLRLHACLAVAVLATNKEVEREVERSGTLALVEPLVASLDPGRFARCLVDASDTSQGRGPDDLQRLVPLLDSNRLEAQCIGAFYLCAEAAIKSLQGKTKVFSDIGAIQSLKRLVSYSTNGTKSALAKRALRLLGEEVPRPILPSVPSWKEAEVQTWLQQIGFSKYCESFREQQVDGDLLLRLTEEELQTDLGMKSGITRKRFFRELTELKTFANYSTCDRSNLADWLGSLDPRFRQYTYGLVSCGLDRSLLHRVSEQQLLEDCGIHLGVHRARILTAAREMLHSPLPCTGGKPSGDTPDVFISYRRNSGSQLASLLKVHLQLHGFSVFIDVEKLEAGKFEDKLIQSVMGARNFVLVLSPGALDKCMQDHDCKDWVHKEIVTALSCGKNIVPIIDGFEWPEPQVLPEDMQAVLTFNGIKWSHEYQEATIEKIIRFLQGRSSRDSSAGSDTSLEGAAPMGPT

[8] = molecular target: Mitogen-activated protein kinase 7 (Homo sapiens) (UniProt Q13164); experiment: ERK5 transactivation activators in reporter cells, primary screen, cell-based, HTS (AID 1508626;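 active = luciferase signal above three times the same-plate solvent-only control wells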;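 note: luciferase driven by Gal4-ERK5 fusion binding five Gal4 sites before minimal TATA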); conditions: HeLa Gal4-ERK5 transactivation, 18 h, at 5 µM, stronger effect = higher value
Chain of Mitogen-activated protein kinase 7 (Homo sapiens) (Q13164 whole entry, looked up, the tested form may be a part): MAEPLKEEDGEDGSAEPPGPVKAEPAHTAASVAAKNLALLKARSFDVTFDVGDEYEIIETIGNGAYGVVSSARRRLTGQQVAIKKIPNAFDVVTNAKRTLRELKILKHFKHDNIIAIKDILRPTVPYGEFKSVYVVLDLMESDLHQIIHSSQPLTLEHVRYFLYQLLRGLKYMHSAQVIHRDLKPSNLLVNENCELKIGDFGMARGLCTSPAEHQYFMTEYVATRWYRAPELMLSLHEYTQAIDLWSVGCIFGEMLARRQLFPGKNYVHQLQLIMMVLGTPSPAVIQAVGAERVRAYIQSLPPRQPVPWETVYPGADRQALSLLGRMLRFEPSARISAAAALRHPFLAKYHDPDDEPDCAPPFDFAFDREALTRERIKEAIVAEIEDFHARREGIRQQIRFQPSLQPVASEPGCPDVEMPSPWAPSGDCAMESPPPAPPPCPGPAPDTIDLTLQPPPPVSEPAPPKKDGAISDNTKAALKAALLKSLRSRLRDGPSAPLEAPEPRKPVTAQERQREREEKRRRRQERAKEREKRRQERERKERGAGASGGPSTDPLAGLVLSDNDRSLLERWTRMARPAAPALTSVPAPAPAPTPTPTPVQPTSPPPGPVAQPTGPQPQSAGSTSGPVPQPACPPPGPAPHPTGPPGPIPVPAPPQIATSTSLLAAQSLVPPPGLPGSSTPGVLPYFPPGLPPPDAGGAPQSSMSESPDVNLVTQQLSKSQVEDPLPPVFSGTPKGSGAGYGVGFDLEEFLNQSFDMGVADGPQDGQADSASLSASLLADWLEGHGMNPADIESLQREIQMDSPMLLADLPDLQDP

[9] = phospholipid biosynthesis inhibitors in animal cells, primary screen, cell-based, LOPAC library, screen 4 (AID 1347384; call rule not given here); conditions: phospholipid biosynthesis inhibition screen, at 10 µM
[10] = viability rescue of complex I mutant cybrids, primary screen, cell-based, galactose medium, ATP luminescence (AID 1645843;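 active = z-score of at least 1.8 in each of two replicates, scored against plate mean and spread of sample wells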;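 note: positive z means more ATP and so rescue of galactose-driven cybrid death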); conditions: complex I mutant cybrid cells, 72 h, stronger effect = higher value
[11] = stronger effect = lower value, cell number ratio, induced over uninduced
[12] = measured here: relative caspase fold change +Dox/-Dox
[13] = measured here: total cells with miR-34 induction, stronger effect = lower value
[14] = measured here: total cells without miR-34 induction
[15] = MELAS cybrid survival, CellTiter-Glo 48 h, stronger effect = higher value
[16] = Rieske KO mouse fibroblast survival, CellTiter-Glo 72 h

| Compound | AC50 [1] | AC50 [2] | AC50 [3] | IC50 [4] | fold change [5, 11] | fold change [5, 12] | cell count [5, 13] | cell count [5, 14] | z-score [6, 15] | z-score [6, 16] | outcome [1] | outcome [2] | outcome [3] | outcome [4] | remaining NAD [7] | luciferase signal [8] | outcome [9] | z-score [10] |
| --- | --- | --- | --- | --- | --- | --- | --- | --- | --- | --- | --- | --- | --- | --- | --- | --- | --- | --- |
| CCCCN(CCCC)CCC(O)c1cc2c(Cl)cc(Cl)cc2c2cc(C(F)(F)F)ccc12 (stereo not drawn) | 23.5 µM (active) | 23.5 µM (active) | 16.6 µM (active) | 20.9 µM (active) | 0.972 (inactive) | 0.81 | 8330 | 8580 | -1.05 (inactive) | -0.678 |  |  |  |  |  |  |  |  |
| CN(C)CCc1c[nH]c2ccc(CS(=O)(=O)N3CCCC3)cc12 |  |  |  |  | 0.94 (inactive) | 1.05 | 7180 | 7640 | -0.0807 (inactive) | -0.352 | inactive | inactive | inactive | inactive | 10 nM (inactive) | 52 AU (inactive) |  |  |
| NCCS(=O)(=O)O |  |  |  |  | 0.992 (inactive) and 0.904 (inactive) | 1.43 and 3.02 | 10100 and 12500 | 10200 and 13800 |  |  | inactive | inactive | inactive | inactive | 10 nM (inactive) | 80 AU (inactive) | inactive | 0.675 (inactive) |
| O=C(O)CSCC(=O)NC1CCSC1=O (stereo not drawn) |  |  |  |  | 0.961 (inactive) and 0.85 (inactive) | 0.755 and 1.41 | 8260 and 8130 | 8600 and 9570 | -0.199 (inactive) | 0.356 | inactive | inactive | inactive | inactive | 10 nM (inactive) |  |  |  |
| CC1(C)O[C@@H]2C[C@H]3[C@@H]4C[C@H](F)C5=CC(=O)C=C[C@]5(C)[C@@]4(F)[C@@H](O)C[C@]3(C)[C@]2(C(=O)CO)O1 |  |  |  |  | 0.962 (inactive) and 0.858 (inactive) | 2.42 and 1.12 | 7620 and 6920 | 7920 and 8070 | 0.713 (inactive) and 0.472 (inactive) | 0.469 and 1.67 | inactive | inactive | inactive | inactive | 10 nM (inactive) | 124 AU (inactive) |  | -0.48 (inactive) and 0.45 (inactive) |
| CN(C)c1ccc2nc3ccc(=[N+](C)C)cc-3sc2c1 | 5.9 µM (active) | 2.35 µM (active) | 10.5 µM (active) | 9.34 µM (active) | 0.946 (inactive) | 1.47 | 3100 | 3280 |  |  |  |  |  |  | 10 nM (inactive) | 80 AU (inactive) |  |  |
